Assay outcomes as filed in PubChem.
Rows were chosen to be rich in hits. Some 0.99% of all compounds tested hit in one or more screens of this group.
LANA-H2B inh: blockers of LANA interaction with H2A/H2B – biochemical, FP readout, HTS, primary screen; cell-free LANA-H2A/H2B peptide, fluorescence polarization; inhibition, % (concentration not given with the values); 320,000 tested, 0.6% active; in the data active = inhibition mostly above about 10%, no sharp cut-off; inactive = mostly below about 6.7%
C-LANA FP: inhibitors of KSHV C-LANA binding to DNA, primary screen, biochemical, fluorescence polarization, FAM-LBS DNA, MBP-C-LANA, single point | Kaposi's sarcoma herpesvirus LANA C-terminal domain (residues 932-1162) DNA binding | inhibition, % at 9 µM | 340,000 tested, 0.078% active | AID 504423, 2011;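 active = highest replicate inhibition at or above 60% at 9 µM, even if other replicates fall short; inactive = all replicates below 60% inhibition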
cardiac RTF act: cardiac RTF calcium sensitivity activators, primary screen, biochemical, IANBD-TnC fluorescence, EC20 calcium | Troponin I, cardiac muscle (Homo sapiens) + Troponin T, cardiac muscle (Homo sapiens) + … | IANBD-labeled TnC RTF fluorescence at EC20 calcium; 0% EC20 calcium, 100% full calcium | activation, % at 7.2 µM | 340,000 tested, 0.24% active | AID 493008, 2010;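 active = activation above the mean over all tested compounds plus 3 SD, cut at about 30% in these data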;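 also: rise in fluorescence read as greater calcium sensitivity of cardiac thin filaments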
Cardiac RTF inh: cardiac RTF calcium sensitivity inhibitors, primary screen, biochemical, IANBD-TnC fluorescence, EC70 calcium. inhibition, % at 7.15 µM. IANBD-labeled cardiac RTF, Ca2+ fluorescence. Troponin I, cardiac muscle (Homo sapiens) + Troponin T, cardiac muscle (Homo sapiens) + …. 340,000 tested, 0.12% active;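 active = inhibition above the mean inhibition of all tested compounds plus 3 SD, cut at about 17% in these data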;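 also: assay run at fixed EC70 calcium of 1.6 mM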
Keap1 Nrf2 FP: Keap1-Nrf2 protein-protein interaction inhibitors, primary screen, biochemical, fluorescence polarization, single point; 340,000 tested, 0.15% active; Kelch-like ECH-associated protein 1 (Homo sapiens), Q14145; inhibition, % at 9.4 µM; Keap1 Kelch-Nrf2 peptide fluorescence polarization, 1536-well; in the data active = inhibition above about 12%;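 also: human Keap1 Kelch domain with fluorescein labeled Nrf2 9mer peptide probe; higher means more block of Keap1 binding to Nrf2 peptide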
Target sequence (Q14145 whole entry, looked up, the tested form may be a part): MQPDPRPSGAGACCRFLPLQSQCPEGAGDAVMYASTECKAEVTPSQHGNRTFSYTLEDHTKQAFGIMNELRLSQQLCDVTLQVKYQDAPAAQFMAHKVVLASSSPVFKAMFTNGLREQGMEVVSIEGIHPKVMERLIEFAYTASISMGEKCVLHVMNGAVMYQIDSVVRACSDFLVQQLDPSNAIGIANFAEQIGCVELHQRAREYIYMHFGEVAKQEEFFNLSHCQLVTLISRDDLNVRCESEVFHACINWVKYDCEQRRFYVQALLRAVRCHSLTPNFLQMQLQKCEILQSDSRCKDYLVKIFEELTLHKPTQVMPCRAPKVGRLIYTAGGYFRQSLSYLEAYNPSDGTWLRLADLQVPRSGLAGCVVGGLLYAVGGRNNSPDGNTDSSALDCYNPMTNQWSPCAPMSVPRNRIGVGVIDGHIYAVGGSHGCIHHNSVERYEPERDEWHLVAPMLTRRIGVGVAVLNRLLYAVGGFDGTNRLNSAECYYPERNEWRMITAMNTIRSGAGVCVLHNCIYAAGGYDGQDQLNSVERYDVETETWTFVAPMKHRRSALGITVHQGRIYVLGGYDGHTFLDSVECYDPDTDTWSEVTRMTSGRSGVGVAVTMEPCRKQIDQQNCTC
Hits are given with their value; - = inactive; . = no result given; + = active, no number; ! = repeats disagree.

SMILES	LANA-H2B inh	C-LANA FP	cardiac RTF act	Cardiac RTF inh	Keap1 Nrf2 FP
CC1CCN(c2ccc3c(c2)S(=O)(=O)c2cccc(C(=O)NCc4ccc(F)cc4)c2C3=O)CC1	-	-	105	-	-
COc1ccc(CNC(=O)[C@@H](NC(=O)C2CCN(S(=O)(=O)c3ccc(C)cc3)CC2)C(C)C)cc1OC	11.9	-	-	-	-
Cc1ccc(C(=O)OCc2cc(=O)n3ccsc3n2)s1	-	-	-	-	-
Cc1ccc(CCN2CC(C(=O)N3CCN(c4ccc(F)cc4)CC3)CC2=O)cc1 (stereo unspecified)	22	-	-	-	-
CC1(C)CC(=O)C(Sc2ccc(Br)cc2)=C(O)C1	-	-	-	-	-
Nc1cc(=O)[nH]c(SCC(=O)Nc2cccc(Cl)c2)n1	-	-	-	-	-
COc1ccc(OC)c(/C=C2/Sc3ccccc3C2=O)c1	-	-	36.5	-	-
CCC(C)[C@H]1CNC(=S)N1CCC12CC3CC(CC(C3)C1)C2 (stereo partly specified)	16.2	-	-	-	-
O=C(Nc1ccc(Cl)c(Cl)c1)Nc1cc(C(=O)NC2CC2)ccc1Cl	16.7	.	.	.	.
CC(C)CCc1noc(CN2CCC(CCN3CCCC3=O)CC2)n1	11	-	-	-	-
Cc1cc(NC(=O)c2cc(-c3ccco3)on2)nn1Cc1ccc(Cl)cc1	15.0	-	-	-	-
Cc1ccc(OCC(=O)N/N=C\c2ccc(O)c([N+](=O)[O-])c2)c([N+](=O)[O-])c1	12.8	-	-	-	-
COc1cc(NC(=O)COc2cc3oc(=O)cc(C)c3cc2Cl)cc(OC)c1OC	14.6	-	-	-	-
CC1(C)Cc2c(sc(NC(=O)C(=O)N3CCOCC3)c2C(N)=O)CO1	-	-	-	-	-
CCCNC(=O)C1CCN(S(=O)(=O)c2ccc3[nH]c(=O)ccc3c2)CC1	20.2	-	-	-	-
Cc1ccc(C)c(NC(=O)CCc2ccc(C)o2)c1	-	-	-	-	-
CCOC(=O)c1ccccc1NC(=O)COC(=O)CC1CCCCC1	-	-	-	-	-
CC1CCCCN1C(=O)Cn1cnc2c1c(=O)n(C)c(=O)n2C (stereo unspecified)	-	-	-	-	-
CCN(CC)C1=C(Cl)C(=O)C(Cl)C12OCCO2 (stereo unspecified)	12.4	.	.	.	.
CC(C)CC1C(C#N)=C(N)SC(N)=C1C#N	-	-	42	-	-
O=C(Nc1nc(-c2ccc(S(=O)(=O)N3CCCC3)cc2)cs1)c1ccco1	-	-	-	-	-
O=C(NCCN1CCOCC1)C(Sc1ccccc1)c1ccccc1 (stereo unspecified)	-	-	-	-	-
COC/C=C/C1=CC2=CC(=O)C(C)(OC(=O)c3cnc4ccccc4n3)C(=O)C2=CN1CCN1CCOCC1 (stereo unspecified)	17.8	-	-	-	-
O=C(NC1CC1)c1cccc2c1C(=O)c1ccc(N3CCC(Cc4ccccc4)CC3)cc1S2(=O)=O	-	-	99	-	-
Cc1ccc(N=Cc2nc(-c3ccc(C)cc3)oc2O)cc1	.	-	-	-	-
SMILES	LANA-H2B inh	C-LANA FP	cardiac RTF act	Cardiac RTF inh	Keap1 Nrf2 FP
Oc1[nH]c2ccc(Br)cc2c1N=Nc1ccc(F)cc1	-	-	467.4	-	-
COc1ccc(C(=O)C2CCN(CC(=O)Nc3ccc(OC)cc3OC)CC2)cc1	19	-	-	-	-
Cc1oc(-c2ccccc2F)nc1CS(=O)(=O)CC(=O)NC1CCCC(C)C1C (stereo unspecified)	-	-	-	-	-
O=[N+]([O-])c1ccc(N=Nc2ccc(O)cc2O)cc1	-	-	-	-	-
O=S(=O)(NC1=NCCCCC1)c1ccc(F)cc1	-	-	-	-	-
Cc1cc(NC(=O)COc2ccc(C)c(C)c2)no1	-	-	-	-	-
COc1ccc(Br)cc1S(=O)(=O)Nc1ccc(Cl)cn1	-	-	-	-	-
COc1ccc(S(=O)(=O)N2CCC(C(=O)NC3CCCC3)CC2)cc1OC	16.0	-	-	-	-
Cn1cc(-c2ccc(Cl)cc2)cc(C#N)c1=O	-	-	-	-	-
COc1ccc(OC)c(NC(=O)Cn2cccc2)c1	17	-	-	-	-
CCn1c(O)c(/C=C2\C=Nc3ccccc32)sc1=O	14.1	-	-	-	-
Cc1ccc(C)c(OCCC(=O)OCC(=O)N(C)c2c(N)n(Cc3ccccc3)c(=O)[nH]c2=O)c1	-	-	-	-	-
CSc1ncccc1C(=O)N(C)CC(=O)Nc1ccc(Cl)cc1	-	-	-	-	-
Cc1ccc(CCC(=O)Nc2cc(Cl)ccc2Cl)o1	-	-	39.2	-	-
O=C(Cc1ccccc1)OCC(=O)c1cccc([N+](=O)[O-])c1	-	-	-	-	-
COc1ccc(N2CCN(C(=O)CSc3nc4nc(C)cc(C)n4n3)CC2)cc1	36.6	-	-	-	-
CN(C)CCCNC(=S)N(CCCN(C)C)Cc1cc2cc3c(cc2[nH]c1=O)OCO3	20	-	-	-	-
CCC(C)NC(=O)C1CCN(S(=O)(=O)c2ccc3[nH]c(=O)ccc3c2)CC1 (stereo unspecified)	-	-	-	-	-
CCOc1ccccc1C1C(C#N)=C(N)SC(N)=C1C#N	-	-	30	-	-
CC(OC(=O)C1CC1)C(=O)Nc1cc(C(F)(F)F)ccc1Cl (stereo unspecified)	-	-	-	-	-
Cc1ccc(S(=O)(=O)/N=c2\ccc(Cl)cn2C(F)F)cc1	17	-	-	-	-
O=C1S/C(=C\c2ccc(N3CCOCC3)o2)C(=O)N1Cc1ccc(F)cc1	-	-	50	-	-
COc1ccccc1C(=O)NCC(=O)OC(C)C(=O)N(C)C1CCCCC1 (stereo unspecified)	19	-	-	-	-
C[n+]1ccc(/C=C/c2ccc(Br)cc2)cc1	-	-	-	-	-
C/C(CC(=O)Nc1cccc(Cl)c1Cl)=N\NC(=O)c1ccccc1N	-	-	-	-	-
Cc1c(C(=O)Nc2ccc3nc(N4CCOCC4)sc3c2)oc2ccccc12	-	-	-	-	-
O=C(c1cccc(S(=O)(=O)N2CCOCC2)c1)N1CCCC(C(F)(F)F)C1 (stereo unspecified)	-	-	-	-	-
Cc1cccc(OCc2nn[nH]n2)c1C	-	-	164.5	-	-
